Laboratory results taken from PubChem BioAssay.

assay: COS7 lysate on small-molecule microarray, probe aHis, 635 nm (AID 1123); settings: COS7 cell lysate, fluorescence, higher = more signal;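 also: z-score combines 667nm fluorescence intensity with signal-to-noise per printed compound spot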

Row | SMILES | composite z-score
1 | CC=CC1=C(CO)[C@H](O)[C@H]2O[C@H]2[C@H]1O | -0.188
2 | CC(=O)OC[C@H]1O[C@@H](ON=C[C@@H](C)[C@H](OCc2ccccc2)C(C)C)[C@H](OC(C)=O)[C@@H](OC(C)=O)[C@@H]1OC(C)=O | -0.0857
3 | CC(C)[C@@H](OCc1ccccc1)[C@H](C)C=NOC[C@@H](C)[C@H](OCc1ccccc1)C(C)C | -0.393
4 | [N-]=[N+]=NCc1ccccc1[C@@H]1OC(c2ccc(OCCCO)cc2)=N[C@]1(Cc1ccccc1)C(=O)N1CCOCC1 | 3.06
5 | CCCC=C(CCC)[C@@H](NC(=O)c1ccc(-c2ccccc2)cc1)c1ccc(C(=O)OC)cc1 | 2.41

assay: probe aLAP1 signal on lysate-treated microarray – cell lysate, small-molecule microarray, COS7 lysate, primary screen (AID 1124); settings: probe aLAP1, fluorescence, higher = more signal;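 also: lysate comes from COS7 cells expressing LAP1 and is applied at 0.3 µg/mL; score merges spot fluorescence near 667 nm with signal-to-noise over triplicate slides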

Row | SMILES | composite z-score
6 | CCCNC(=O)OC[C@H]1O[C@H](CCON=CC[C@@H]2C=C[C@H](OC(C)=O)[C@@H](COC(C)=O)O2)C=C[C@@H]1Oc1ccc(OC)cc1 | 0.394
7 | O[C@@H](Cc1ccccc1)[C@H]1C2C=CCCC(c3ccccc3)=C2CN1Cc1cccc(Cl)c1 (stereo partly specified) | 0.466
8 | CCCC[C@@H]1C[C@H]1[C@@H](NS(=O)(=O)c1cccc2cccnc12)c1ccc(-c2ccccc2)cc1 | -0.222
9 | O=C1C2=CC[C@H]3C(=O)N(Cc4ccc5c(c4)OCO5)C(=O)[C@H]3[C@H]2[C@H](O)[C@@H]2O[C@H]12 | 0.397
10 | CCOC(=O)[C@H](CC(C)C)NC(=O)CCC1CC(OC(=O)NCCc2ccc(F)cc2)CC2(CCCC(COC(=O)NCc3ccccc3)O2)O1 (stereo partly specified) | 0.362
11 | CCCNC(=O)[C@@H]1c2ccccc2C(=O)N(Cc2ccccc2Cl)[C@H]1c1ccc(CO)cc1 | 0.779
12 | CO[C@@H]1COC(=O)CC=C[C@@H](C)COC(=O)[C@H](COCc2ccccc2)NC(=O)CC=C[C@H]1C | 0.864
13 | C=COC[C@H]1CN2[C@@H](CC[C@@H](C)[C@@H]2c2ccc(Br)cc2)C(=O)O1 | 0.446
14 | COC(=O)[C@H](C)NC(=O)CCC1CC(OC(=O)NCCc2ccc(F)cc2)CC2(CCCC(COC(=O)NCCc3ccc(Cl)cc3)O2)O1 (stereo partly specified) | 0.0391
15 | COCCCNC(=O)[C@@]1(Sc2ccc(C)cc2)CC(=O)N(Cc2ccccc2)[C@@H]1c1ccc(CO)cc1I | 0.791
16 | Cc1ccc(S(=O)(=O)N[C@@H]2COC(=O)[C@H](C)COC(=O)CC=C[C@H]2C)cc1 | -0.7
17 | C=CC[C@]1(C(=O)NCc2ccccc2)N=C(c2ccc(OCCCO)cc2)O[C@H]1c1ccccc1 | 0.308
18 | CCOc1ccc(N2C(=O)/C(=C/C=C/c3ccccc3OC)S(=O)(=O)C2c2cccc([N+](=O)[O-])c2)cc1 (stereo unspecified) | 0.32
19 | CO[C@H]([C@@H](C)[C@H](OC)c1ccccc1)[C@H](C)[C@@H](OC)[C@H](C)C(C)=O | -0.32
20 | CC(=O)O[C@H]1C2=C(C(=O)[C@@H]3O[C@@H]31)[C@H]1C(C)O[C@@H]2[C@@]23C(=O)[C@@H]4O[C@@H]4[C@@H](O)C2=CO[C@H](C)[C@@H]13 (stereo partly specified) | -0.283
21 | CC(C)=NOCc1ccc(-c2cc(-c3ccccc3)no2)cc1 | 0.0863
22 | C=CCC(OC(C)=O)[C@@H]1[C@@H](N(Cc2cc3ccccc3o2)C(=O)Cc2ccc(F)cc2)c2cc(OCCCO)ccc2N1C(=O)Cc1ccc(OC)cc1 (stereo partly specified) | -0.374
23 | CCN1C(=O)[C@H]2[C@H]3[C@H](O)C=CC(=O)[C@@H]3CC[C@H]2C1=O | 0.402
24 | CC(C)OC(=O)C=C1C[C@@H](c2ccc(C#N)cc2)O[C@@H](c2ccc(C#N)cc2)O1 | 0.148
25 | NC(=O)NCC#Cc1ccc2c(c1)[C@]1(C(=O)N2)[C@H](c2ccc(O)cc2)N2[C@H](c3ccccc3)[C@H](c3ccccc3)OC(=O)[C@H]2[C@@H]1C(=O)N1CCCCCCC1 | 0.596
26 | Cc1cc2c(nc1C)CCCN2CC(O)CN1CCN(C)CC1 (stereo unspecified) | 0.289
27 | C[C@@H]1C=CCC(=O)OC[C@H](C)C(=O)N[C@@H](C)C(=O)OC1 | 0.369
28 | COc1ccc([Si](C)(C)[C@@H]2[C@@H](CCO)O[C@]3(C(=O)N(Cc4ccc(NC(C)=O)cc4)c4ccccc43)[C@H]2C)cc1 | 0.222
29 | COc1ccc([Si](C)(C)[C@H]2[C@H](CC(=O)N3CCC[C@H]3CO)O[C@@]3(C(=O)N(Cc4cccc(N5C(=O)COc6ccccc65)c4)c4ccccc43)[C@@H]2C)cc1 | 0.125
30 | C[C@@H](c1ccccc1)N1C(=O)[C@H]2[C@H]3[C@H](O)C=CC(=O)[C@@H]3CC[C@H]2C1=O | 0.146
31 | C=C(COC)/C(=C/C[C@H](OC(=O)c1ccncc1)c1ccc(CO)o1)c1cc(C(=O)OC)ccc1OC | 0.347
